{"source": "paper PMC5540273", "about": "(PLoS ONE, 2017);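 also: KINOMEscan kinase panel screen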", "data": [{"tested_on": "SRPK2", "conditions": "concentration: 1 μM, replicates: in singlicate; n = 1", "units": {"%Inh": "%"}, "values": [{"smiles": "COc1cccc(C(=O)Nc2cccc(Oc3ccc4nc(NC(=O)C5CC5)cn4n3)c2)c1", "%Inh": 29}, {"smiles": "Cc1cccc(NC(=O)Nc2ccc(Oc3ncnc4ccn(C)c34)cc2)c1", "%Inh": 0}, {"smiles": "Cc1ccc(S(=O)(=O)Nc2ccc(Nc3nccc(Nc4cccc5[nH]ncc45)n3)cc2)cc1", "note": "[GSK581271]", "%Inh": 5}, {"smiles": "O=C(Nc1ccccc1F)NC1CCN(c2ccnc(Nc3ccc(F)cc3)n2)CC1", "note": "[GSK1379800]", "%Inh": 25}, {"smiles": "Nc1n[nH]c2cnc(-c3ccccc3)cc12", "note": "[SB-642124]", "%Inh": 3}, {"smiles": "c1ccc(-c2n[nH]cc2Nc2ccnc3ccccc23)nc1", "note": "[GW694077]", "%Inh": 46}]}, {"tested_on": "SRPK3", "conditions": "concentration: 1 μM, replicates: in singlicate; n = 1", "units": {"%Inh": "%"}, "values": [{"smiles": "CN(c1ccc(NC(=O)Nc2cc(C(F)(F)F)ccc2F)cc1)c1ccnc(Nc2ccc(S(N)(=O)=O)cc2)n1", "note": "[GW809893]", "%Inh": 20}, {"smiles": "Nc1ncnc2c1nc(-c1ccccc1)n2-c1ccccc1", "note": "[SKF-97293]", "%Inh": 9}, {"smiles": "CN1CCN(CCCNc2nccc(-c3c(-c4ccc(F)cc4)nn4cc(C(F)(F)F)ccc34)n2)CC1", "note": "[GW621581]", "%Inh": 16}, {"smiles": "O=C(Nc1cccc(-c2nn3ccccc3c2-c2ccnc(Nc3cccc(C(F)(F)F)c3)n2)c1)c1c(F)cccc1F", "note": "[GSK292658]", "%Inh": 17}, {"smiles": "COc1cc(Nc2nccc(N3CCC(NC(=O)Nc4cccc(C(C)=O)c4)C3)n2)cc(OC)c1OC", "note": "(stereo not shown) [GSK1379753]", "%Inh": 0}, {"smiles": "Cl.Cl.NCC(C(=O)Nc1cc(Br)c(-c2ccnc3[nH]ccc23)s1)c1ccccc1", "note": "(stereo not shown) [GSK1269851]", "%Inh": 90.7}, {"smiles": "COc1ccc(Nc2nccc(NCCNC(=O)c3cc4ccccc4s3)n2)cc1", "note": "[GSK1379896]", "%Inh": 3}]}]}
